Shown are actives, neighbours in structure and some others; about 6.5% of the full set was active somewhere.
PMK inhibit: S. pneumoniae PMK inhibitors, primary screen, biochemical, mevalonate pathway, pilot trial included. AID 539, 2006. inhibition, % at 10 µM. phosphomevalonate kinase (Streptococcus pneumoniae D39). purified PMK, PK/LDH-coupled NADH absorbance 340 nm. 0.49% of 65,000 active;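 active = top-ranked compounds by inhibition in the single 10 µM screen, taking a fixed number of the strongest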;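 note: 0% = full reaction with DMSO carrier and 100% = background rate without enzyme reaction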
Fluor 339 460: intrinsic fluorescence of library compounds, ex339/em460 – biochemical, MLSMR library, data from DPM-DC assay, artefact control, profiling panel; fluorescence fold increase at 10 µM; AID 709, 2007; 5.5% of 65,000 active; compound autofluorescence, ex339/em460 nm, NADH buffer; active compounds read high; 1 = no-compound wells, NADH background;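 active = at 10 µM, mean starting fluorescence two-fold or more over control wells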;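 note: signal is the first read of a kinetic run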
NADH coupling: inhibitors of PK/LDH coupling enzymes, profiling panel, artefact control, biochemical, MLSMR library. coupled PK/LDH NADH assays, four targets. IC50, µM (titrated, usually from 10 µM), for the others: at the top dose inhibition. 0.02% of 65,000 active;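 active = single-dose screening hits from any of four coupled enzyme assays that gave an IC50 when retested across doses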;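 note: the DPM-DC format reads NADH fluorescence rather than 340 nm absorbance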
Spn MK inh: S. pneumoniae MK inhibitors, primary screen, biochemical, PK/LDH-coupled NADH absorbance. mevalonate kinase [Streptococcus pneumoniae D39]. purified MK, PK/LDH-coupled NADH absorbance 340 nm. inhibition, % at 10 µM. 0.48% of 65,000 active. AID 555, 2006;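 active = ranked among the strongest by inhibition in the single 10 µM screen, a fixed top-ranked set picked for dose follow-up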
Spn DPM-DC inh: S. pneumoniae DPM-DC inhibitors, primary screen, biochemical, PK/LDH-coupled NADH fluorescence; diphosphomevalonate decarboxylase (Streptococcus pneumoniae D39); 0.49% of 65,000 active; AID 556, 2006; purified DPM-DC; calls only at 10 µM;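 active = the 320 compounds with the highest percent inhibition in the single-dose primary screen, excluding strongly autofluorescent ones, cut at about 32% in these data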;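 note: kinetic rate of NADH fluorescence loss reporting ADP formed by the decarboxylase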
Abs 340nm: compound light absorbance at 340 nm, profiling panel, artefact control, biochemical, MLSMR library, data from PS, PMK, MK assays; AID 708, 2007; 65,000 tested, under 10 active; fold change at 10 µM; compound absorbance at 340 nm, fold over control;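 active = at 10 µM dose, initial 340 nm absorbance at least 2 fold that of control wells; inactive = change under 2 fold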;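 note: initial absorbance extrapolated from kinetic A340 decline of NADH oxidation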
The depositor's hits bear a star; i = inactive; · = not tested or not shown.

SMILES	PMK inhibit	Fluor 339 460	NADH coupling	Spn MK inh	Spn DPM-DC inh	Abs 340nm
CCOc1ccc(-c2nnn(CC(=O)c3cc(OC)ccc3OC)n2)cc1	3.0	1.79	3.0%	7.0	i	1.08
O=S(=O)(c1cccc(-c2cn3cccnc3n2)c1)N1CCOCC1	14.0	3.77*	13.0%	11.0	·	1.09
CC1CCCN(c2oc(-c3cccc4ccccc34)nc2C#N)C1 (stereo not given)	0.0	3.8*	2.0%	4.0	·	1.05
O=c1oc2c(CN3CCCCC3)c(O)ccc2cc1-c1nc2ccccc2[nH]1	4.0	3.97*	8.0%	12.0	·	1.01
Cc1ccc(C)c2[nH]c(=O)c(CCNC(=O)c3ccc(S(=O)(=O)N(C)C)cc3)cc12	12.0	1.08	2.0%	1.0	i	1
Cn1c(=O)[nH]c(=O)c2c1nc(NCCCO)n2CCCc1ccccc1	10.0	1.04	4.0%	1.0	i	0.99
CCc1ccc2[nH]c(=O)c(CN(Cc3ccc(OC)cc3)Cc3nnnn3CCOC)cc2c1	0.0	1.35	6.0%	9.0	i	1.06
CCOC(=O)C1=C(C)N(C)C(C)=C(C(=O)OCC)C1c1ccncc1	1.0	1.12	3.0%	8.0	i	1.07
COc1nc(-c2ccccc2)ccc1-c1noc(-c2cccnc2)n1	15.0	3.55*	12.0%	9.0	·	1.06
COc1ccc(-c2nc(N3CCOCC3)nc3n[nH]c(N)c23)cc1	0.0	0.89	7.0%	10.0	i	1.06
Cc1oc2cc(O)ccc2c(=O)c1Oc1ccccc1Br	5.0	2.2*	3.0%	0.0	·	1.07
COC(=O)c1c(C)nc(C)c2c(=O)oc3ccccc3c12	10.0	1.01	6.0%	7.0	i	1.04
Cc1cc2ncn(CCOc3ccccc3C#N)c2cc1C	3.0	1.11	3.0%	6.0	i	1.04
Cc1occc(=O)c1OC(=O)Nc1ccccc1	0.0	1.09	2.0%	6.0	i	1.03
CCC1CCCCN1C(=O)CSc1nnc(-c2cccs2)o1 (stereo not given)	5.0	1.23	2.0%	0.0	i	1.02
COc1cccc2cc(C(=O)C3=C(O)C(=O)N(CCCN4CCOCC4)C3c3ccncc3)oc12 (stereo not given)	16.0	0.99	4.0%	8.0	i	0.99
O=C(Nc1ccccc1C(=O)NCC1CCCO1)c1ccco1 (stereo not given)	5.0	1.04	2.0%	7.0	i	1.01
CCC(C)c1ccc(O)c(NC(=O)c2ncn[nH]2)c1 (stereo not given)	15.0	1.09	13.0%	13.0	i	1.06
Cn1nc(CC(=O)Nc2ccc3c(c2)CCC3)c2ccccc2c1=O	7.0	1.09	4.0%	4.0	i	1
CC1(C)CC2CC(C)(CN2C(=O)COC(=O)c2ccc(Cl)cc2N)C1 (stereo not given)	9.0	4.22*	9.0%	9.0	·	1.04
CCn1c(=O)c2cc(C(=O)N3CCCC3)sc2c2ccccc21	1.0	2.13*	2.0%	3.0	·	1.17
Cc1nc2ccc(NC(=O)N3CCSCC3)cc2nc1C	0.0	1.93	3.0%	5.0	·	1.08
COCCCn1c(=NC(=O)c2ccncc2)c(C#N)cc2c(=O)n3cccc(C)c3nc21	0.0	3.92*	5.0%	9.0	·	1.1
c1ccc(-c2oc3ncnc(NCCCN4CCOCC4)c3c2-c2ccccc2)cc1	13.0	3.75*	12.0%	10.0	·	1.08
CC(=O)N(CCc1ccccc1C)Cc1cc2cc3c(cc2[nH]c1=O)OCO3	8.0	2.97*	4.0%	6.0	·	1.06
N#Cc1nc(-c2ccc(F)cc2)oc1NCc1ccccc1	1.0	2.23*	1.0%	0.0	·	1.06
CCOC(=O)C1=C(C)NC2=C(C(=O)C(C(=O)OCC)C(c3ccco3)C2)C1c1ccccn1 (stereo not given)	8.0	3.58*	7.0%	6.0	·	1.07

Screens (PubChem)
